Screens as filed in PubChem BioAssay.
Compounds with a hit are over-represented: about 3.1% of the library has one in this group of screens.
TWEAK-Fn14 inh: TWEAK-Fn14 signaling inhibition. TWEAK-stimulated Fn14 reporter cells, luciferase luminescence, 8 h. inhibition, % at 10 µM. hit rate 2% among 360,000; in the data active = inhibition above about 50%
EBV LMP1 NFkB: Epstein-Barr LMP1 NF-kappaB reporter inhibition | LMP1-induced NF-kappaB luciferase reporter cells, luminescence | inhibition, % at 12.5 µM | hit rate 0.69% among 350,000; in the data active = inhibition above about 41%;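 note: 0% = neutral control wells and 100% = reference inhibitor control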
TROY signal inh: TROY signaling inhibition | Q293 LMP1-TROYcd NF-kB luciferase reporter, 4 h | inhibition, % at 10 µM | hit rate 0.98% among 360,000;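 active = compounds whose plate-normalised and pattern-corrected inhibition of the luciferase reporter signal at the single screening dose is 50% or more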
PAX8 reporter: inhibitors of PAX8 transcriptional activity in RMG-I cells; hit rate 1.2% among 360,000; RMG-I TPO-luciferase reporter, SteadyGlo, 24 h; AID 652154; inhibition, % at 12.6 µM;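 active = mean replicate inhibition at least 60% with every replicate also reaching 60%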;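 note: luciferase light reporting Pax8 driven TPO promoter activity; plate controls were median of neutral control wells for no effect and mitoxantrone controls for full effect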
EWS-Fli block: blocks EWS/Fli oncoprotein-driven transcription; A673 NR0B1-luciferase reporter, viability-normalised; inhibition, % at 12.6 µM; hit rate 0.67% among 350,000;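 active = mean inhibition of at least 50% after viability correction, with every replicate also passing that limit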;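 note: firefly luciferase signal divided by Alamar Blue viability fluorescence both relative to DMSO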
LGR2 antag: Drosophila LGR2 receptor signaling inhibition; HEK293 LGR2, CRE-luciferase, bursicon-stimulated, 4 h; inhibition, % at 9.99 µM; hit rate 0.35% among 380,000; AID 720647;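 active = drop in luminescence signal, shown as inhibition above about 50% in the replicate tests, limit read from the data, passing the limit was not always enough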;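 note: agonist challenge used bursicon conditioned medium at about half maximal strength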
* marks the source's active call; other numbers are inactive results; ? = inconclusive; . = no result given.

SMILES	TWEAK-Fn14 inh	EBV LMP1 NFkB	TROY signal inh	PAX8 reporter	EWS-Fli block	LGR2 antag
CCN(CC)S(=O)(=O)c1cccc(-n2c(O)c(C=Nc3ccccc3C(=O)O)c3ccccc3c2=O)c1	53*	58*	42	28	-4	14
Cc1ccccc1-c1ccc([C@H]2[C@@H](CO)N3CCCCN(C(=O)c4cccnc4)C[C@@H]23)cc1	.	.	.	7	2	10
CCCc1ccc(C(=O)NC(=O)c2ccccc2O)cc1	57*	6	34	-28	-45	.
O=C(/C=C/c1ccc2c(c1)OCCCO2)c1ccc2ccccc2c1O	33	-61	61*	-45	.	-67
CN1CCN(c2nc(-c3ccccc3)nc(-c3ccccc3)c2C#N)CC1	1	-5	-11	15	4	-17
CC[C@H]1OC(=O)[C@H](C)[C@@H](O[C@H]2C[C@@](C)(OC)[C@@H](O)[C@H](C)O2)[C@H](C)[C@@H](O[C@@H]2O[C@H](C)C[C@H](N(C)C)[C@H]2O)[C@](C)(O)C[C@@H](C)C(=NOCOCCOC)[C@H](C)[C@@H](O)[C@]1(C)O	-6	54*	0	18	-1	11
COc1cccc(S(=O)(=O)N2CCCCN3[C@@H](CO)[C@@H](c4ccc(C#CCC(C)C)cc4)[C@@H]3C2)c1	.	.	.	86*	18	16
C[C@@H]1CCCCO[C@@H](CN(C)Cc2ccc(C(F)(F)F)cc2)[C@H](C)CN([C@@H](C)CO)C(=O)c2cc(NC(=O)Nc3ccc(F)cc3)ccc2O1	.	.	.	86*	10	-12
C[C@@H]1CN([C@H](C)CO)C(=O)c2cc(NS(=O)(=O)c3ccc(Cl)cc3)ccc2O[C@@H](C)CCCCO[C@@H]1CN(C)CC1CCCCC1	.	.	.	78*	61*	-4
O=C(O)c1ccc(N=Nc2c(O)ccc3ncccc23)cc1	59*	-33	-16	17	-63	30
O=C(NC1CCCCC1)N1CCN(c2ccc([N+](=O)[O-])cc2)CC1	13	75*	16	18	.	-20
Cn1ccc2c(-c3cccc(C=O)c3F)cc3c(c21)C1CCC3C1 (stereo not drawn)	51*	.	55*	-9	-7	13
COc1ccccc1CNC(=O)CCCc1cn(C)c2ccccc12	3	-3	-12	11	-4	15
O=C(c1cnccn1)N1CC(=O)N2[C@H](CO)[C@H](c3ccc(C#CC4CCCC4)cc3)[C@H]2C1	.	.	.	8	22	7
CN1C(=O)c2cc(NC(=O)c3ccc(F)cc3)ccc2OC[C@@H]2O[C@H](CC(=O)N3CCOCC3)CC[C@@H]21	.	.	.	-11	14	3
O=C(Cc1ccccc1)O/N=C1\CCCc2ccccc21	0	-4	1	-24	-8	15
COCCCNC(=O)CN1C(=O)COc2ccc(S(=O)(=O)N3CCOCC3)cc21	-14	57*	1	0	.	-1
O=C(N/N=C/c1ccc2c(c1)OCO2)c1ccccn1	76*	27	39	.	25	?
N#C/C(=C\Nc1ccc2c(c1)OCCO2)c1nc(-c2ccccc2)cs1	-42	5	7	3	-5	-16
CCOC(=O)c1cn[nH]c1NC(=S)Nc1ccc(OC)cc1	76*	15	62*	-80	21	.
Cc1ccc(NC(=O)c2ccc(C)cc2)cc1	59*	-7	4	-81	-16	48
CNC(=O)CC1C(=O)N(c2ccc(OC)cc2)C(=S)N1NC(=O)c1cccc(F)c1 (stereo not drawn)	-7	.	84*	12	7	0
COc1ccc(C(CC(=O)c2ccccc2)CC(=O)c2ccccc2)cc1	-24	-1	-23	7	-3	21
CC1(C)CC(=O)C(C=NCCCO)=C(O)C1	81*	-3	-3	.	.	.
O=S(=O)(c1cccc(NC(=S)N2CCN(c3ccccc3)CC2)c1)C(F)F	47	4	29	7	.	1
SMILES	TWEAK-Fn14 inh	EBV LMP1 NFkB	TROY signal inh	PAX8 reporter	EWS-Fli block	LGR2 antag
Cc1ccc(C(=O)Nc2sc(C)c(-c3ccccc3)c2C(N)=O)cc1[N+](=O)[O-]	98*	15	87*	-97	.	.
COc1ccc(-c2ccc3c(c2)[C@H]2[C@H](CCN2C(=O)NC2CCCCC2)[C@H](CO)N3C)cc1	.	.	.	14	-3	14
Cc1sc2nc3c4ccccc4c(NCc4ccco4)nn3c(=O)c2c1C	64*	-34	-30	.	.	.
CN(CCC#N)C(=S)Nc1ccc(F)cc1	-6	57*	7	5	0	11
O=C1C=CC2(O[C@H](c3ccccc3)[C@@H](c3ccccc3)O2)[C@H](Sc2ccccc2O)C1	105*	82*	80*	35	68*	99*
Cc1ccc(-c2cc(C(=O)N3CCCC3)no2)cc1	83*	22	50*	.	.	.
